According to PMC5540273 (PLoS ONE, 2017):

How the values were obtained:
Details in all cases: concentration: 1 μM, replicates: in singlicate; n = 1
CDKL3 = test system: CDKL3
CDKL5 = test system: CDKL5
CHEK1 = test system: CHEK1
CHEK2 = test system: CHEK2
CIT = test system: CIT
CLK1 = test system: CLK1
CLK2 = test system: CLK2
CLK3 = test system: CLK3
CLK4 = test system: CLK4
CSF1R-autoinhibited = test system: CSF1R-autoinhibited
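Note: KINOMEscan kinase panel screen.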

Structure (SMILES)	%Inh (CDKL3) [%]	%Inh (CDKL5) [%]	%Inh (CHEK1) [%]	%Inh (CHEK2) [%]	%Inh (CIT) [%]	%Inh (CLK1) [%]	%Inh (CLK2) [%]	%Inh (CLK3) [%]	%Inh (CLK4) [%]	%Inh (CSF1R-autoinhibited) [%]
CCc1nc(-c2cccc(C)c2)c(-c2ccncc2)s1	7	0	0	16	72	13	6	0	0	0
Cn1c(=O)c(F)c(Nc2ccc(I)cc2F)c2c(=O)n(OC[C@H](O)CO)cnc21	7	0	0	0	17	7	16	17	0	0
COc1ccc(CNC(=O)NC2CCN(c3ccnc(Nc4ccc(F)cc4)n3)C2)cc1 (centres unmarked) [GSK1379706]	0	0	8	48	9	16	0	0	8	50
Nc1nc(-c2ccccc2F)c(-c2ccnc3ccccc23)s1 [GW560459]	0	0	0	14	30	12	0	8	7	24
CN1C(=O)C(Nc2ccccc2)=C(c2ccccc2)C1=O [SB-300079]	19	0	0	0	4	0	18	0	0	0
COc1cccc(C2=C(Nc3cccc(C(=O)O)c3)C(=O)NC2=O)c1 [SB-390770]	0	0	0	0	39	9	21	0	20	0
COc1cccc(C2=C(N(C)c3ccccc3)C(=O)NC2=O)c1 [SB-334865]	0	0	0	0	6	15	0	0	13	0
COc1cc2ncn(-c3cc(OCc4ccncc4Br)c(C(N)=O)s3)c2cc1OC [GW854278]	0	0	0	10	3	10	38	0	0	0
Cc1nnc(-c2ccc3ncn(-c4ccc(S(C)=O)cc4)c3c2)o1 (centres unmarked)	2	0	1	0	35	46	10	0	40	7
Cc1cc(Nc2nc(-c3cccc(C)n3)nc3ccccc23)ccn1 [GW872411]	0	0	0	0	0	11	0	0	0	0
CCn1c(-c2ccoc2)nc2cnccc21 [SB-733887]	0	0	17	24	19	26	0	0	3	15
CC(C)(C)c1ccc(C(=O)Nc2cn3cc(-c4ccccc4)ccc3n2)cc1	0	0	4	0	2	33	7	9	7	0
Cl.NS(=O)(=O)c1cccc(Nc2cc(-c3ccc(F)cc3)n[nH]2)c1 [GW824645]	1	0	0	0	2	0	0	0	0	0
CCS(=O)c1ccc(-c2coc3ccc(-c4nnc(C)o4)cc23)cc1 (centres unmarked)	0	0	0	0	2	0	0	0	5	8
COc1cccc(-n2cnc3c(N)ncnc32)c1 [SKF-97416]	0	14	0	25	8	6	3	0	0	16
Cc1cccc(-c2cc(-c3c[nH]nc3-c3ccccn3)ccn2)c1 [GW679395]	0	0	0	0	45	18	2	0	6	0
COc1cc2nccc(Nc3ccc(OCc4ccc(NC(C)=O)cc4)cc3)c2cc1OC.Cl [GW440135]	20	0	0	0	0	8	0	10	0	25
COc1ccc(Nc2nccc(N3CCC(NS(=O)(=O)c4ccc(NC(C)=O)cc4)C3)n2)cc1 (centres unmarked) [GSK1379729]	4	0	14	0	22	25	0	0	27	0

Structure (SMILES)	%Inh (CDKL3) [%]	%Inh (CDKL5) [%]	%Inh (CHEK1) [%]	%Inh (CHEK2) [%]	%Inh (CIT) [%]	%Inh (CLK1) [%]	%Inh (CLK2) [%]	%Inh (CLK3) [%]	%Inh (CLK4) [%]	%Inh (CSF1R-autoinhibited) [%]
O=C(NCCNc1ccnc(Nc2ccc(F)cc2)n1)Nc1ccc2c(c1)OCO2 [GSK1379882]	0	4	0	18	44	17	13	9	17	13
Nc1ncnc2c1ncn2-c1cccc(F)c1 [SKF-97560]	0	21	17	0	6	22	0	0	0	19
Fc1cccc(CSc2nnc(-c3ccc4c(c3)CCO4)o2)c1	0	16	0	3	0	73	20	0	78	5
COc1cc2ncn(-c3cc(OCCCc4ccccc4)c(C(N)=O)s3)c2cc1OC [GSK205189]	0	2	0	0	10	19	0	0	9	0
Cc1ccc(Oc2ccc(Nc3ncnc4cc[nH]c34)cc2C)cn1	3	3	6	22	57	0	0	0	24	0
COc1ccc(-c2cc3c(C)nc(N)nc3n([C@H]3CC[C@H](OCCO)CC3)c2=O)cn1	29	0	0	12	0	0	0	0	0	12
CCC(=O)c1c(-c2ccccc2)c2cc(Cl)ccc2c(=O)n1Cc1ccc(C(=O)O)cc1	0	0	0	0	0	0	0	0	0	0
C[C@@H]1CC[C@H](C(=O)NC2CCCCC2)CN1c1cc(-c2ccc3c(N)n[nH]c3c2)nc(N)n1 [GSK2291363]	0	4	0	22	24	40	26	16	35	31
COc1ccc(-c2coc3ccc(-c4nnc(SCc5cccc(C#N)c5)o4)cc23)cc1	0	9	0	0	5	47	10	0	57	0
CN1C(=O)C(Nc2cc(Cl)c(O)c(Cl)c2)=C(c2ccc(Cl)cc2)C1=O [SB-404321]	0	0	0	0	38	22	0	0	0	0
O=C(Nc1ccc2c(c1)OCO2)NC1CCN(c2ccnc(NCc3ccc(F)cc3)n2)CC1 [GSK1379859]	0	3	19	0	0	23	0	0	10	0
O=C(NCc1cccs1)c1cc(C(=O)c2c(Cl)cccc2Cl)c[nH]1 [GW823670]	21	0	22	0	16	0	22	0	0	0
CCC(=O)c1c(-c2ccccc2)c2cc(Cl)ccc2c(=O)n1Cc1cc(C(=O)NC2CC2)n(C)n1	0	6	0	6	7	0	0	0	0	0
COC(=O)c1c(-c2ccccc2)c2cc(C)ccc2c(=O)n1Cc1ccccc1	0	0	0	0	0	0	0	0	0	0
O=c1cc(N2CCOCC2)nc2n(Cc3ccc(F)c(Cl)c3)ccn12 [GSK2297099]	0	10	4	0	4	63	45	26	45	0
Nc1nc(N)c2nc(-c3ccccc3)[nH]c2n1 [SKF-12778]	2	4	0	0	17	36	11	13	32	0
COc1ccc(-c2cc3c(C)nc(N)nc3n([C@H]3CC[C@H](O)CC3)c2=O)cn1	0	0	0	13	0	0	0	0	0	6
